# In PubChem BioAssay AID485317 (Broad Institute, 2010):
# Out of some 290,000 compounds screened, about 11,000 (3.8%) were called active.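 Rule for the calls: active = mean replicate inhibition above about 79%, with every replicate also reaching it (limit read from the data); inconclusive = only one of the two criteria met; inactive = mean below limit and not every replicate reaching it.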 The sample as a whole holds a higher share of actives than the screen did.
# Molecular target: FAD-linked sulfhydryl oxidase ALR (Homo sapiens) (UniProt P55789)
# Sequence (P55789 whole entry, looked up): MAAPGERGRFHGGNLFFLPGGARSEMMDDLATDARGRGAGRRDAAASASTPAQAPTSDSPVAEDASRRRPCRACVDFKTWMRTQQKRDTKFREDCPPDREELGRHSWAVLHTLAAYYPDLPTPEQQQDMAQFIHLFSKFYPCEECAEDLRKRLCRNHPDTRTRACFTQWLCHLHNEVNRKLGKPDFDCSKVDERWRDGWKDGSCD
# Assay: ALR-catalysed DTT oxidation blockers – biochemical, H2O2 detection, HRP-luminol luminescence, single point, primary screen (AID 485317)
# Details: purified ALR, active compounds read high, concentration not given here
row,SMILES,inhibition
1,O=C(CN1CCN(c2cccc(Cl)c2)CC1)Nc1ccc(S(=O)(=O)N2CCOCC2)cc1,-14.5% (inactive)
2,CCOC(=O)c1c(NC(=O)CCC(=O)NCc2ccco2)sc2c1CCCC2,3.61% (inactive)
3,COc1ccc(-c2csc(Nc3ccccn3)n2)cc1,32.2% (inactive)
4,Cc1ccc(Nc2ccccc2N)cc1,85.9% (active)
5,Cc1ccc(C2SCC(=O)N2c2ccccc2)cc1 (stereo not drawn),98.3% (active)
6,Cc1noc(C)c1C(=O)OC(C)C(=O)Nc1ccc2c(c1)OCO2 (stereo not drawn),-0.736% (inactive)
7,Cc1cc(C)cc(NC(=O)C2CCCN2S(=O)(=O)c2cccc3cccnc23)c1 (stereo not drawn),-0.666% (inactive)
8,COc1ccc(NC(=O)N(C)C[C@H]2Oc3ccc(NC(=O)C4CC4)cc3C(=O)N([C@H](C)CO)C[C@@H]2C)cc1,-0.429% (inactive)
9,O=C(NCCc1ccc(F)cc1)c1ccc2nccnc2c1,-6.27% (inactive)
10,COc1cc(/C=N/NC(=O)c2cc(C)n(-c3ccc(F)cc3)c2C)cc(OC)c1O,64% (inactive)
11,COc1ccc(C(=O)NC(=S)NNC(=O)CCc2ccccc2)cc1,24.8% (inactive)
12,CCCCN(CC)CCCNC(=O)c1ccc(CSc2nc3ccncc3[nH]2)cc1,98.4% (active)
13,O=C(CCCCO)c1ccc(O)c(Cl)c1,7.83% (inactive)
14,Cc1ccn(CCC(=O)N2c3ccccc3CC2C)n1 (stereo not drawn),-7.69% (inactive)
15,O=C1CSC(c2cccc(F)c2)N1c1ccc(O)cc1 (stereo not drawn),-57.5% (inactive)
16,CN(C(=O)COC(=O)c1ccc(Br)o1)c1c(N)n(Cc2ccccc2)c(=O)[nH]c1=O,-5.35% (inactive)
17,O=C(CCOc1ccccc1)NCc1ccccc1,-6.56% (inactive)
18,Cc1ccc(Cl)cc1NC(=O)C1CCCN(c2cnccn2)C1 (stereo not drawn),-6.26% (inactive)
19,COc1ccc(Nc2ncnc3sc(C)cc23)cc1,7.07% (inactive)
20,CC1(C)C/C(=N/Nc2ccc([N+](=O)[O-])cc2[N+](=O)[O-])C(C)(C)O1,-14.3% (inactive)
21,CC(C)n1cnc2c(NCc3ccccc3)cc(N[C@@H](CO)Cc3ccccc3)cc21,-30.8% (inactive)
22,Cc1ccc(-c2nc(C)sc2CC(=O)O)cc1,99.3% (active)

row,SMILES,inhibition
1,COC(=O)N/N=C/c1ccc(/C=N/NC(=O)OC)cc1,-1.28% (inactive)
2,CN(C)CCCNC(=O)c1ccc2[nH]c3ccccc3c2c1,-6.4% (inactive)
3,COc1cc(/C=N/NC(=S)Nc2cccnc2)cc(OC)c1O,95% (active)
4,COc1cc(/C=N/NC(=O)c2ccoc2C)ccc1OCCN1CCCCC1,-5.33% (inactive)
5,Cn1c(SCC(=O)Nc2ccc(N3CCOCC3)cc2)nnc1C(F)(F)F,93.8% (active)
6,COc1ccc([C@H]2CC(=O)C=C(/C=C/c3ccccc3)C2)cc1,1.57% (inactive)
7,COc1cc(OC)cc(C(=O)NCC(=O)N2CCCCCCC2)c1,-4.06% (inactive)
8,CC(=O)Nc1ccc(NC(=O)CSc2ncnc3c2cnn3Cc2ccccc2)cc1,-9.78% (inactive)
9,COc1ccc(OCCCC(=O)Nc2cccc(S(=O)(=O)N3CCCCCC3)c2)cc1,-4.87% (inactive)
10,CC1CCCCC1NC(=O)COc1ccc(C#N)cc1 (stereo not drawn),0.208% (inactive)
11,Cc1cccc(N=C2SC(C)CN2C(=O)CN2C(=O)NC3(CCCC3)C2=O)c1 (stereo not drawn),2.77% (inactive)
12,CNC(C)C#Cc1ccc2sc3cc(OC)c(OC)cc3c(=O)c2c1 (stereo not drawn),-24.4% (inactive)
13,Cc1cccc(CS(=O)(=O)c2ncc(Cl)c(C(=O)Nc3ccc(F)cc3)n2)c1,98.4% (active)
14,CC(OC(=O)CCCc1c[nH]c2ccccc12)C(=O)Nc1ccc(S(N)(=O)=O)cc1 (stereo not drawn),81.6% (active)
15,COc1cc(/C=C/C(=O)Nc2ccc(OC)c(S(=O)(=O)N3CCOCC3)c2)ccc1OCC#N,-4.4% (inactive)
16,CC(OC(=O)c1c(F)cccc1F)C(=O)NCCC1=CCCCC1 (stereo not drawn),-6.45% (inactive)
17,O=C(Nc1cc(S(=O)(=O)N2CCOCC2)ccc1N1CCOCC1)c1c(F)cccc1Cl,0.0766% (inactive)
18,CN(Cc1c(F)cccc1Cl)C(=O)CNC(=O)c1ccc2c(c1)OCO2,1.35% (inactive)
19,OCC(O)CN(c1ccccc1)c1ccccc1 (stereo not drawn),99% (active)
20,COc1ccccc1C1C2=C(COC2=O)Nc2cc3c(cc21)OCO3 (stereo not drawn),97.9% (active)
21,Cc1cccc(N(CC(O)CN(C)C)S(=O)(=O)c2ccccc2)c1 (stereo not drawn),-4.54% (inactive)
22,Cc1n[nH]c(=O)c2c(NC(=O)CSc3ccccc3F)oc(C)c12,1.87% (inactive)

row,SMILES,inhibition
1,CCOc1ccccc1N=C1NC(=O)CS1,-4.82% (inactive)
2,O=C(COc1coc(CN2CCN(c3ccccc3F)CC2)cc1=O)N1CCc2ccccc21,-0.38% (inactive)
3,CCN1C(=O)[C@@H]2[C@@H](c3ccc(-c4ccccc4)cc3)N3CCCC[C@@]3(C(=O)OC)[C@@H]2C1=O,-1.67% (inactive)
4,CCn1c(-c2ccoc2C)n[nH]c1=S,6.36% (inactive)
5,CCn1c(SCc2ccccc2)nc2cc(OC)c(OC)cc2c1=O,-2.54% (inactive)
6,COc1cc2c(cc1OC)C(C(=O)Nc1cc(C)c(OC)c(C)c1)CC(=O)N2 (stereo not drawn),-6.22% (inactive)
7,COc1ccc(C(=O)CSc2nnc(COc3ccccc3)n2Cc2ccco2)cc1,13.2% (inactive)
8,CCn1c(SCC(=O)N/N=C/c2ccncc2)nc2ccccc21,-3.78% (inactive)
9,Cc1c(NC(=O)CSCc2ccccc2)cccc1C(=O)O,-23.6% (inactive)
10,CC(OC(=O)CNC(=O)c1ccco1)C(=O)Nc1ccc(Cl)cn1 (stereo not drawn),-1.13% (inactive)
11,COc1ccc(NC(=O)/C(C#N)=C\c2cc(OC)c(OCc3ccc(C(=O)O)cc3)cc2Br)cc1,98% (active)
12,Cc1ccc(C(=O)N/C(=C/c2cccs2)C(=O)N2CCCCC2)cc1,88.2% (active)
13,CC(C)CN(C(=O)COC(=O)c1ccc(Cl)c(N)c1)c1c(N)n(Cc2ccccc2)c(=O)[nH]c1=O,-4.01% (inactive)
14,COc1ccccc1C(CNC(=O)c1cccc(NS(=O)(=O)c2ccc(Br)cc2)c1)N(C)C (stereo not drawn),-2.7% (inactive)
15,Cn1cccc1C(=O)NNC(=O)COc1ccc(Br)cc1,-4.16% (inactive)
16,O=C(COC(=O)c1ccc(F)c(S(=O)(=O)N2CCOCC2)c1)NCc1ccc2c(c1)OCO2,-8.6% (inactive)
17,O=C1CCCCN1CCCC(=O)N1CCCC(Nc2ccc(F)cc2)C1 (stereo not drawn),17.9% (inactive)
18,CC1CC(=O)Nc2ccccc2N1C(=O)COc1ccc2cc(Br)ccc2c1 (stereo not drawn),12.2% (inactive)
19,Cc1nn(Cc2ccccc2)c(C)c1C(=O)N1CCN(CC(=O)Nc2ccccc2Cl)CC1,-4.78% (inactive)
20,CC1=NN(C(=O)c2ccc(Br)cc2)C(O)(c2ccccc2)C1 (stereo not drawn),82.1% (active)
21,CCCc1nc2ccccc2c(=O)n1NC(=O)c1c(O)c2ccccc2[nH]c1=O,-6.61% (inactive)
22,CC(C)(C)NS(=O)(=O)NC(=O)C1=C(N2CCCC2)COC1=O,2.74% (inactive)

row,SMILES,inhibition
1,CN(C)c1ccc(NC(=O)CN2C3CCCC2CC(NC(=O)c2ccccc2)C3)cc1 (stereo not drawn),99.7% (active)
2,CC1=NNC(=O)C1Cc1c(Cl)cccc1Cl (stereo not drawn),13.8% (inactive)
3,C=CCC1(C(=O)N(C)Cc2ccccc2)CCN(C(=O)OC(C)(C)C)CC1,-25% (inactive)
4,O=C(CNC(=O)c1ccco1)NNC(=O)c1ccc(Br)cc1,-12.3% (inactive)
5,NS(=O)(=O)c1ccc(CNC(=O)c2cccc(S(=O)(=O)N3CCc4ccccc43)c2)cc1,-5.92% (inactive)
6,O=C(Nc1ccccc1Cl)Nn1cnnc1,-11.5% (inactive)
7,CN1CCN(c2nc(Nc3ccc(O)cc3)nc3ccccc23)CC1,98.9% (active)
8,CCOc1ccc(NC(=O)COc2ccc(C(=O)N3CCC(C(N)=O)CC3)cc2OC)cc1,-0.853% (inactive)
9,Cc1csc(NC(=O)C2=COCCO2)n1,1.03% (inactive)
10,O=c1oc(-c2ccco2)nc2sc3c(c12)CCCCC3,88.4% (active)
11,C=C(C)CNC(=S)/N=c1\scc(C)n1CC,18% (inactive)
12,CCCCn1c(N)c(N(CCOC)C(=O)c2cccc(OCc3ccccc3)c2)c(=O)[nH]c1=O,-0.129% (inactive)
13,Cn1c(CC2Sc3ccccc3NC2=O)nnc1SCC(=O)c1ccc(Cl)cc1 (stereo not drawn),92.8% (active)
14,O=C(C1CCC1)N1CCN(S(=O)(=O)c2ccc([N+](=O)[O-])cc2)CC1,-24.2% (inactive)
15,Cc1cccc(C(=O)N2CCCC(Nc3ccc(C(C)C)cc3)C2)n1 (stereo not drawn),97.8% (active)
16,O=C1CC(NNc2ccccc2)C(=O)N1c1cccc(Cl)c1 (stereo not drawn),98% (active)
17,Cc1nc(-c2ccc(Cl)cc2)sc1C1(C)CC(c2ccc(Br)cc2)=NO1 (stereo not drawn),-3.38% (inactive)
18,COc1cc(C(=O)NCC(c2ccco2)N2CCCC2)ccc1OCc1ccccc1 (stereo not drawn),-2.39% (inactive)
19,CC(=O)c1sc(NC(=O)CCN2C(=O)C3CC=CCC3C2=O)nc1-c1ccccc1 (stereo not drawn),1.73% (inactive)
20,Cc1ccc(S(=O)(=O)N2CCN(C(=O)Cn3c(=O)cnc4ccccc43)CC2)c(C)c1,-23.6% (inactive)
21,COc1ccc(/C=C2\SC(=O)N(CCC(=O)NCCCn3ccnc3)C2=O)cc1,-4.29% (inactive)
22,CCN(CC(=O)Nc1c(F)cccc1F)C(=O)c1ccc(-c2ccccc2)cc1,-12% (inactive)
